# DT40 TDP1 no CPT: qHTS for Inhibitors of human tyrosyl-DNA phosphodiesterase 1 (TDP1): qHTS in cells in absence of CPT | DT40 Tdp1-/- hTDP1 cells, no CPT, ATP luminescence, 48 h | 15% of 420,000 active | AID 686978, 2013 | Potency, µM (highest dose often 46.2 µM), for inactives: at the top dose activity change, negative = growth inhibition, hits mostly inhibitors; also: potency is read from the fitted curve at half-maximal effect; % is scaled to controls: 0 for no effect and ±100 for the full control effect; nearly all actives have a fitted effect of over 55% in size
#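 Cells were dispensed at 400 per well, compounds added by pin tool, plates incubated ≥48 hr at 37 °C, then CellTiter-Glo added for 30 min at room temperature before luminescence reading. Line: DT40 Tdp1-/- complemented with hTDP1; camptothecin omitted.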
# TGFb inhibitor: inhibitors of TGF-b signaling | 1.2% of 410,000 active | Potency, µM (highest dose often 46.1 µM), for the others: at the highest dose activity, negative = inhibition, actives largely listed as inhibitors | HepG2 CAGA-GFP TGF-b/SMAD3 reporter, GFP fluorescence, 18 h; TGF-beta stimulated, 500 pg/mL final | AID 588855; also: potency is read from the fitted curve at half-maximal effect; % is scaled to controls: 0 for no effect and ±100 for the full control effect; nearly all actives have a fitted effect of over 65% in size
#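 TGF-beta reporter screen: HEPG2 CAGA-GFP, 1% FBS, 500 pg/mL TGF-beta final, 18 h; per-cell GFP summed per well; curves fitted and categorized by class.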
# TDP1 block: inhibitors of human tyrosyl-DNA phosphodiesterase TDP1. Q9NUW8. recombinant TDP1, AlphaScreen DNA substrate cleavage. Potency, µM (doses to about 130 µM), for the others: at the top dose activity change, negative = inhibition, actives largely listed as inhibitors. 0.28% of 350,000 active. AID 485290; also: potency is read from the fitted curve at half-maximal effect; % is scaled to controls: 0 for no effect and ±100 for the full control effect; nearly all actives have a fitted effect of over 40% in size
# Target sequence (Q9NUW8 whole entry, looked up): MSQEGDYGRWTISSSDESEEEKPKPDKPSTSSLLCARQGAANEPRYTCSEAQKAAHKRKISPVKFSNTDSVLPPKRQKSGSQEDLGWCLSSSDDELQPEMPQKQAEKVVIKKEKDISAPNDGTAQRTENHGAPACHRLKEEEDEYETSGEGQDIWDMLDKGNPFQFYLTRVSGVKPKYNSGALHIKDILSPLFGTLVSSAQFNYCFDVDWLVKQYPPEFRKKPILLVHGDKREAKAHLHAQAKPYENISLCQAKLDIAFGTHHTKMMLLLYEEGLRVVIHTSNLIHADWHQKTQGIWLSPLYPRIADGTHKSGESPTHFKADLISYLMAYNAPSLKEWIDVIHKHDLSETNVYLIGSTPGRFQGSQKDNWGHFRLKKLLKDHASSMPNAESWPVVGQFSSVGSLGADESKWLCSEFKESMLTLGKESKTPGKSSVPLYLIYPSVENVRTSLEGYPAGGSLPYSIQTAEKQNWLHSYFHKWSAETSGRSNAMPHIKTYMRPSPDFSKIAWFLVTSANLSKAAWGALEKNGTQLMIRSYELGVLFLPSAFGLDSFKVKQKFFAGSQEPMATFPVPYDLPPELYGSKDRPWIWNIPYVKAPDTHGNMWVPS
#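 Enzyme-compound mixtures sat 15 min at room temperature, followed by a 5 min reaction with 15 nM final substrate and 10 min with AlphaScreen beads. Recombinant human Tdp1 was used at 1 nM final.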
# IL1B secr inh: inhibitors of inflammasome signaling (IL-1 beta secretion); THP-1 LPS/ATP IL-1B secretion, AlphaLISA, 16 h; stronger effect = lower value; activity change, % at 57.5 µM; 4.7% of 360,000 active; AID 743279; in the data active = activity change below about -50%; inconclusive = mostly about -30% to -49%; also: % is scaled to controls: 0 for no effect and ±100 for the full control effect
#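 Secreted IL-1B measured by AlphaLISA bead assay after 16 h compound exposure of THP-1 cells; compounds (final up to 57.5 uM) added 1 h before LPS (250 ng/mL) and ATP (1.25 mM) stimulation; lower signal means less secretion.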
# DT40 TDP1 CPT: DT40-hTDP1 cell growth loss with CPT | chicken DT40 Tdp1-/-;hTDP1 cells + 20 nM CPT, ATP luminescence, 48 h | AID 686979 | 12% of 420,000 active | Potency, µM (titrated, usually from 46.2 µM), inactives show top-dose activity change, negative = growth inhibition, actives largely listed as inhibitors; also: potency is read from the fitted curve at half-maximal effect; % is scaled to controls: 0 for no effect and ±100 for the full control effect; nearly all actives have a fitted effect of over 55% in size
#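 Chicken DT40 Tdp1-/- cells complemented with human TDP1, 400 cells/well, exposed to compounds plus 20 nM camptothecin for at least 48 h at 37 C; viability read as ATP content by CellTiter-Glo luminescence.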
# HepG2 viability: kills HepG2 cells in TGF-b inhibitor counter-screen; HepG2 CAGA-GFP viability, ATP luminescence, 18 h; Potency, µM (highest dose often 46.1 µM), for the others: top-dose activity change, negative = cytotoxicity, usual class: cytotoxic; 0.76% of 410,000 active; AID 588856; also: potency is read from the fitted curve at half-maximal effect
#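 CellTiter-Glo luminescence gave cytotoxicity after 18 hours at 37 degrees C. The cells were HepG2 CAGA-GFP in 1% FBS DMEM, stimulated with 500 pg/mL TGF-beta after compound addition. %Activity was normalised to no-cell wells (complete cell-killing) and DMSO (no toxicity), and curves were fitted and classified.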
# Starred values were filed as active, the others as inactive; i = inactive; ? = inconclusive; . = no result shown; [ ] = dose if it differs, or a comment. An excerpt weighted towards active compounds, which were near 19% of everything screened. Unless noted, calls follow the shape of the dose curve; as a rule, active = well fitted curve in the direction sought with a large enough effect; inconclusive = small, poorly fitted or top-dose-only effect, or another doubt; inactive = no such curve, though single readings can be large; an effect the other way counts as inactive or inconclusive.
SMILES,DT40 TDP1 no CPT,TGFb inhibitor,TDP1 block,IL1B secr inh,DT40 TDP1 CPT,HepG2 viability
CC(C)CC1Nc2ccc(C(=O)NCCCN3CCOCC3)cc2NC1=O (centres undefined),16.4µM*,1.9%,-12.5%,1.2,25.9µM*,-1.4%
c1ccc(COc2ccccc2CNC2CCCC2)cc1,?,-3.2%,7.7%,-70.4*,?,-6.0%
CCC(=O)N1Cc2cc(C(=O)NCC(F)(F)F)nc(-c3cccc(-c4cncnc4)c3)c2[C@@H]1CCO,?,.,.,-1.0,20.6µM*,.
Brc1ccc(C2=N[C@@H](Cc3ccccc3)CO2)cc1,.,.,-7.1%,.,.,.
CCC(C(=O)NCc1ccc(OC)c(OC)c1)n1nc(C)c2c(C)n(-c3ccc(C)cc3)nc2c1=O (centres undefined),23.1µM*,?,8.5%,.,16.4µM*,-8.9%
Cc1cccn2c(=O)c3cc(C(=O)NC(C)(C)C)n(C)c3nc12,18.4µM*,-15.0%,1.3%,.,?,-4.7%
O=C(Nc1ccc(F)cc1F)c1ccc(CN2CC(=O)N3CCCCC3C2=O)cc1 (centres undefined),-24.4%,-16.6%,8.5%,.,?,-1.2%
CCC1CCCCN1S(=O)(=O)c1ccccc1[N+](=O)[O-] (centres undefined),23.1µM*,-4.5%,1.2%,2.0,20.6µM*,1.4%
Cc1c(C(=O)N2CCN(c3ccccc3F)CC2)sc2ncn(CC(=O)N3CCOCC3)c(=O)c12,-28.0%,6.9%,5.9%,-2.3,-2.8%,-7.8%
COc1cc(OC)c2c(C)cc(=O)oc2c1,4.5%,?,.,?,10.0%,-24.8%
COc1ccccc1NC(=O)N1CCOc2ccccc21,-13.4%,19.6%,5.2%,.,-35.2%,-1.1%
Cc1ccc(C(=O)N(CC(=O)NC2CCCC2)c2cccc(F)c2)s1,-20.9%,2.3%,13.1%[0.0935 µM],-80.4*,2.7%,-2.2%
COc1ccc(NS(=O)(=O)c2ccc(NS(=O)(=O)c3ccc4c(c3)OCCO4)cc2)cc1,?,?,.,.,?,-2.4%
CCOc1ccc(C2CC(=O)n3nc(-c4ccc(C)cc4)nc3S2)cc1OC (centres undefined),-1.6%,2.0%,.,.,2.5%,-4.3%
CCN(CC)C(=O)c1cccc(-c2csc(C(O)c3ccc(F)c(F)c3)n2)c1 (centres undefined),?,?,.,3.0,23.1µM*,-24.5%
O=C(NC(=S)Nc1c(Cl)cc(Cl)cc1Cl)c1ccccc1,9.2µM*,-26.6%,.,-1.2,23.1µM*,-29.3%
COC(=O)c1c(NC(=O)C2CC2)sc2c1CCCC2,-25.0%,4.4%,5.4%,7.6,-12.2%,-3.5%
Cc1ccc(NC(=O)CSc2nc3ccccc3c3nc(CCc4c(C)n[nH]c4C)nn23)c(C)c1,-28.7%,3.5%,-0.5%,.,-26.2%,2.4%
O=C(NCC1CC1)C1Cc2c(-c3ccccc3Oc3ccccc3)ccnc2O1 (centres undefined),-43.9%,1.5%,.,-8.1,?,-23.0%
CCOC(=O)c1ccc(N=c2sc(C(=O)OC)cc(=O)n2Cc2ccc3c(c2)OCO3)cc1,6.51µM*,2.6%,1.3%,-4.4,6.51µM*,-21.2%
Cc1cccc2nc(CSC(=N)N)c(Br)n12,?,?,0.0%,-67.9*,?,-29.5%
O=C(C[n+]1cccc2cccc(O)c21)c1ccccc1,-12.1%,26.9%,.,.,?,1.9%
CCOC(=O)N(NC(=O)C(O)(c1ccccc1)c1ccccc1)c1ccccc1,25.9µM*,?,2.7%,-6.2,-18.6%,2.6%
O=C(c1cc(-c2ccccc2)on1)N(Cc1cccnc1)C(c1ccccn1)c1nc2ccccc2[nH]1 (centres undefined),?,?,.,25.1,?,-0.8%
COc1ccc(C(=O)N=c2sc3c(C)ccc(OC)c3n2C)cc1OC,5.8µM*,-6.3%,.,-27.0,5.17µM*,-9.2%
SMILES,DT40 TDP1 no CPT,TGFb inhibitor,TDP1 block,IL1B secr inh,DT40 TDP1 CPT,HepG2 viability
CN1CCC(N(C)C(=O)c2cc(-c3ccc(F)cc3)nc3ccccc23)CC1,?,27.4%,2.2%,-67.8*,?,-15.8%
Cc1ccc(NCC(=O)N/N=C/c2cc3ccccc3nc2Cl)cc1,29.1µM*,?,6.9%,-21.0,23.1µM*,-41.8%
COc1ccc(NC(=O)CSc2nc3ccccc3nc2N2CCCCC2)cc1,?,-7.8%,-2.1%,20.7,?,-3.4%
CCOc1ccc(N2C(=O)CC(N3CCN(c4ccc(C(=O)c5ccncc5)cc4)CC3)C2=O)cc1 (centres undefined),20.6µM*,-5.5%,.,-2.8,?,-2.8%
COC(=O)c1cc2oc(C)cc2n1Cc1c(C)cc(C)cc1C,1.9%,160.4%,1.0%,.,1.2%,145.2%
CCOC(=O)c1c(NC(=O)c2ccc(S(=O)(=O)N3CCOCC3)cc2)sc2c1CCN(C(C)C)C2,8.2µM*,-0.4%,2.5%,?,?,-0.2%
CSCC[C@H](NC(=O)[C@H](Cc1c[nH]c2ccccc12)NC(=O)CNC(=O)[C@H](Cc1ccc(O)cc1)NC(=O)[C@H](C)NC(=O)[C@H](CCC(=O)O)NC(=O)[C@H](CCC(=O)O)NC(=O)[C@H](CCC(=O)O)NC(=O)[C@H](CCC(=O)O)NC(=O)[C@H](CCC(=O)O)NC(=O)[C@H](CC(C)C)NC(=O)[C@H](Cc1c[nH]c2ccccc12)NC(=O)[C@@H]1CCCN1C(=O)CNC(=O)[C@@H]1CCC(=O)N1)C(=O)N[C@@H](CC(=O)O)C(=O)N[C@@H](Cc1ccccc1)C(=O)NCC(=O)O,.,.,4.9%,.,.,.
CCOC(=O)c1c(C)[nH]c(C)c1S(=O)(=O)NCC(=O)NCc1cccc(Br)c1,-22.9%,-8.4%,5.3%,.,-22.0%,-6.1%
Cc1ccc(O)c(-c2n[nH]c3c2C(c2ccccc2F)N(Cc2ccco2)C3=O)c1 (centres undefined),20.6µM*,?,9.8%,.,?,11.2µM*
S=c1[nH]nc(-c2cc(-c3ccccc3)n[nH]2)n1/N=C/c1cccc(Cl)c1,-22.1%,-0.2%,35.5µM*,21.2,?,-11.2%
Cc1ccc(Cl)cc1N(C)C(=O)c1noc2c1CCCCC2,-30.0%,-25.2%,5.3%,.,?,-6.1%

# High-throughput results (PubChem)
